Screens: PubChem, several laboratories
A selection: hits, their analogues and other compounds. The true share with any hit is near 3.5%.
TROY NFkB inh: blocks TROY-dependent signaling in reporter cells; 0.98% of 360,000 active; Q293 LMP1-TROYcd NF-kB luciferase reporter, 4 h; inhibition, % at 10 µM;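 active = compounds whose plate-normalised and pattern-corrected inhibition of the luciferase reporter signal at the single screening dose is 50% or more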
C8 TRAIL sens: caspase-8 TRAIL sensitization | NB7+C8 cells + TRAIL, ATPlite viability luminescence | inhibition (viability loss, TRAIL sensitization), % at 10 µM | 1% of 360,000 active;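 active = compounds causing at least 50% loss of cell viability in the single-dose screen, relative to plate controls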
HSP90 refold inh: blocks HSP90-mediated luciferase refolding in reticulocyte lysate; Rabbit reticulocyte lysate, luciferase refolding luminescence, 3 h; inhibition, % at 5.6 µM; 0.91% of 290,000 active; AID 1789;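 active = inhibition above the screen-wide mean plus 3 SD, computed separately per campaign, cut at about 16% in these data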;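 note: 0% = DMSO wells and 100% = 60 µM geldanamycin wells; inhibitors lower the luminescence because luciferase stays unfolded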
Platelet DG rel: platelet dense granule release activity; human platelet-rich plasma, SFLLRN dense granule ATP release, luminescence; inhibition, %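 (compounds screened at 7.5 µM in platelet-rich plasma)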; 0.22% of 300,000 active; AID 1663;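 active = mean replicate score, as percent of positive control, at or above 50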
PPC-1+TRAIL kill: compounds killing PPC-1 cancer cells with TRAIL present (potentiator screen, no TRAIL-free arm). cell killing (% activity), % at 4 µM or 5 µM. PPC-1 cells + TRAIL, ATPLite viability luminescence. 0.41% of 220,000 active;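 active = cell killing above 50% in the first pass at 4 µM, then a duplicate retest at 5 µM averaging 50% or more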;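 note: plate controls were cells with TRAIL plus DMSO for no effect and medium-only wells lacking cells for full effect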
TWEAK-Fn14 inh: TWEAK-Fn14 signaling inhibition. 2% of 360,000 active. TWEAK-stimulated Fn14 reporter cells, luciferase luminescence, 8 h. inhibition, % at 10 µM; in the data active = inhibition above about 50%
* = called active by the depositor; nt = no result given.

SMILES	TROY NFkB inh	C8 TRAIL sens	HSP90 refold inh	Platelet DG rel	PPC-1+TRAIL kill	TWEAK-Fn14 inh
COc1cccc(N2C(N)=NC(N)=NC2(C)C)c1	-7.0	85.2*	2.0	-8.0	26.4	0.1
c1ccc2oc(-c3csc(NCC4CCCO4)n3)cc2c1 (stereo not given)	-9.7	21.8	0.3	-4.0	25.4	80.2*
CN(Cc1ccccc1)C(=O)c1ccc(NC(=O)Cc2ccc(NC(=O)C3CCCN(C(=O)C4CC4)C3)cc2)cc1 (stereo not given)	16.0	-8.7	nt	nt	nt	4.1
COc1cccc(C2CC(=O)Nc3cc(C)c(C)cc32)c1 (stereo not given)	-0.2	0.9	nt	nt	nt	1.3
COc1cc(NC(=O)c2cc3cccc(OC)c3o2)cc(C(=O)Nc2cccc(C(F)(F)F)c2)c1	15.7	51.2*	nt	-0.5	31.8	56.9*
Cc1cc(C)c(S(=O)(=O)N2CCN(C(=O)c3cc(=O)[nH]c4ccccc34)CC2)c(C)c1	-4.6	7.3	nt	nt	nt	15.3
O=C(CN1CCN(C(=O)CNC(=O)c2ccc(N3CCCC3=O)cc2)CC1)Nc1ccccc1Cl	-4.0	2.6	nt	nt	nt	-5.2
Cc1cccc(NC(=O)c2ccc(NCCO)c([N+](=O)[O-])c2)n1	-54.5	14.9	-0.6	85.2*	10.9	-35.5
COc1ccc(OC)c(NC(=O)c2cccc(N3C(=O)C4C5C=CC(C6CC56)C4C3=O)c2)c1 (stereo not given)	24.8	-0.1	-1.9	6.2	nt	52.6*
CCOc1cccc2sc(NN)nc12	0.9	4.6	-1.3	nt	1.5	-7.9
CCOc1ccc2oc(C(=O)Nc3cc(C)ccn3)c(C)c2c1	3.7	70.4*	nt	38.1	nt	14.8
Cc1cc(OCc2cc(C(=O)N(C)CCc3cnn(C)c3)no2)cc(C)c1Cl	-35.4	14.8	-1.7	8.4	nt	-33.1
NC(=O)CSc1nnc(-c2ccccc2F)n1C1CC1	-2.2	-18.2	-2.9	-0.5	nt	22.0
C/C(=N/Nc1ccccc1[N+](=O)[O-])c1ccc([N+](=O)[O-])cc1	50.7*	-7.0	-6.9	-2.4	nt	-23.2
O=C(NNC(=O)C1CCN(c2ncccn2)CC1)c1ccc(Cl)cc1	-2.9	-3.3	2.6	0.2	6.1	1.0
Cc1ccnc(NC(=O)Nc2ccc3c(c2)N(C)C(=O)CS3)c1	-12.8	0.1	-2.9	2.6	31.9	52.4*
N#C/C(=C/c1ccc(CNS(=O)(=O)c2ccccc2)o1)C(N)=O	-5.5	35.2	-1.5	1.5	18.2	69.5*
Cc1csc(SCC(=O)Nc2cc(F)ccc2C)n1	-9.6	-11.6	nt	nt	nt	-7.2
COc1cc(CCC(=O)Nc2ccc(C)c(S(=O)(=O)N3CCCCCC3)c2)cc(OC)c1OC	33.8	25.2	nt	nt	nt	51.3*
CN(C)S(=O)(=O)c1ccc(C(=O)Nc2nc(-c3cc4ccccc4o3)cs2)cc1	50.9*	39.8	1.2	7.2	24.6	-16.0
CCCN(C(=O)CSc1n[nH]c(-c2ccc(OC)cc2)n1)c1c(N)n(Cc2ccccc2)c(=O)[nH]c1=O	-10.0	21.5	nt	-3.2	nt	6.1
O=C(NCCN1CCCCC1)Nc1cccc(F)c1	15.7	-10.9	16.1*	2.8	nt	-17.6
Oc1ccc(C[C@H]2CNC(=S)N2CC2CCCN2C[C@H](Cc2ccc(O)cc2)N2C[C@H](Cc3ccccc3)N(CCc3ccccc3)C2=S)cc1 (stereo not given in full)	4.9	6.0	nt	nt	nt	54.9*
CCOC(=O)N1CCN(Cc2nc3c(c(=O)n(C)c(=O)n3C)n2Cc2cccc(C)c2)CC1	-5.8	-2.6	2.1	4.4	19.8	-8.8
COc1cc(C(=O)NC(=S)Nc2ccc3ccccc3c2)cc(OC)c1OC	27.3	5.8	nt	nt	nt	26.1
SMILES	TROY NFkB inh	C8 TRAIL sens	HSP90 refold inh	Platelet DG rel	PPC-1+TRAIL kill	TWEAK-Fn14 inh
C=CCN=c1scc(C)n1/N=C/c1ccc(O)c(O)c1	31.7	27.8	-2.1	3.7	28.2	-6.0
Cc1ccc(S(=O)(=O)NC(CC(C)C)C(=O)Oc2ccc3c4c(c(=O)oc3c2)CCC4)cc1 (stereo not given)	68.5*	-20.2	-0.9	2.1	3.5	33.8
Cc1ccsc1C(=O)OCC(=O)c1cc(C)n(C)c1C	11.9	46.3	nt	nt	nt	84.2*
COc1cc(C(=O)NC(C)C2CC3CCC2C3)ccc1OC(F)F (stereo not given)	2.6	6.9	nt	nt	nt	-13.1
COc1ccc(C(=O)Nc2nc3ccccc3[nH]2)cc1OC	-28.6	6.5	6.5	4.3	20.0	13.1
N/C(=N\OC(=O)c1cc(Br)ccc1Cl)c1ccccn1	-2.0	48.1	1.3	-4.5	36.5	41.0
COc1ccc(/C(N)=N/OC(=O)CSc2ccccc2)cc1	-57.0	5.4	3.8	-2.5	-17.5	18.7
CCc1ccc(NC(=O)c2cnc(N3CCN(c4ccccn4)CC3)c3ccccc23)cc1	60.2*	41.1	-1.5	-6.8	nt	101.5*
Cc1nn(CC(=O)NCCC2=CCCCC2)c(C)c1[N+](=O)[O-]	-2.0	-2.8	nt	1.9	nt	12.5
CCN1CCN(Cc2ccc(NC(=O)c3cc(NC(=O)c4cc(-c5ccc(OC)cc5)n[nH]4)cc(OC)c3)cc2C(F)(F)F)CC1	-15.2	87.6*	nt	6.5	31.2	-96.6
O=C(Nc1ccc(-c2nc3ccccc3o2)cc1)c1cc(-n2cnnc2)ccc1Cl	35.7	34.3	2.4	0.2	4.3	75.6*
CC(=O)c1cccc(N=c2scc(-c3ccc(S(=O)(=O)N4CCOCC4)cc3)n2CCO)c1	19.1	34.7	2.9	-10.1	38.8	53.9*
Cc1c(C)c2ccc(OCC(=O)NCCCn3ccnc3)cc2oc1=O	-5.3	5.6	2.3	-4.6	nt	-3.3
Cc1[nH]n(-c2ccccc2)c(=O)c1/C=N/NC(=O)c1cccc([N+](=O)[O-])c1	8.6	54.3*	4.0	nt	7.2	1.1
COc1ccc(/C=N/NS(=O)(=O)c2ccccc2)cc1OC(=O)c1ccc(C)cc1	14.7	-10.6	-0.1	-17.5	-0.1	26.4
CCc1nc2ccc(C(=O)NCCCn3ccnc3)cn2c1N(C)Cc1nccs1	-26.0	7.1	nt	nt	nt	8.4
COc1ccc2c(c1)C1OCCC1C(c1ccco1)N2 (stereo not given)	10.3	83.4*	nt	22.4	nt	19.8
CC1=C/C(=N\Nc2ccccc2[N+](=O)[O-])CC(C)(C)C1	58.4*	-6.3	-1.3	-0.9	-9.0	12.4
COc1ccccc1Cc1c(-c2ccco2)nc2c3ccccc3ccn12	25.6	28.4	nt	nt	nt	42.4
CN1CCN(S(=O)(=O)c2ccc(N(C)Cc3cccc(F)c3)nc2)CC1	10.1	-10.4	nt	nt	nt	12.6
CC(OC(=O)c1cc(Br)ccc1O)C(=O)Nc1ccc(S(=O)(=O)N2CCCC2)cc1 (stereo not given)	60.2*	37.8	nt	-4.8	nt	59.8*
C[C@H]1CN([C@@H](C)CO)C(=O)CCCn2cc(nn2)CO[C@@H]1CN(C)S(=O)(=O)c1cccc(F)c1	2.3	-11.4	nt	nt	nt	-21.3
CCN(CC)c1ccc(/C=N/NC(=O)c2ccoc2C)c(O)c1	22.4	44.4	7.0	117.3*	41.0	3.4
Fc1ccc(NC(=S)Nc2cccnc2)c(F)c1F	-7.4	-7.4	-3.4	0.5	8.0	2.5
Cc1[nH]c2ccccc2c1/C=N/NC(N)=S	-7.2	-13.4	8.5	7.9	-8.4	7.1
C/C(=N/N=C1/NC(=O)CC(C(=O)O)S1)c1ccccc1 (stereo not given)	7.3	1.0	5.5	1.1	-1.5	28.9
CN(C)c1ccc(/C=N/NC(=O)c2ccnn2C)cc1	-43.3	0.2	3.4	73.0*	22.5	5.3
COC1OC(CO)C(N(C)C(C)=O)C1O (stereo not given)	-0.4	7.6	nt	nt	nt	12.4
Cc1ccc(NC(=O)c2ccc(=O)[nH]c2)cc1S(=O)(=O)N1CCCCCC1	5.8	17.5	nt	nt	nt	16.9
